High-throughput results (PubChem BioAssay)
Shown is part of a subset that was picked to be rich in hits.
LmPK inh: inhibitors of Leishmania mexicana pyruvate kinase | Q27686 | purified LmPK, Kinase-Glo ATP luminescence, 1 h | Potency, µM (titrated, usually from 57.5 µM), usual class: inhibitors | 0.37% of 290,000 active | AID 1721; active = well fitted curve in the direction sought with a large enough effect; inconclusive = small, poorly fitted or top-dose-only effect, or another doubt; inactive = no such curve, though single readings can be large; an effect the other way counts as inactive or inconclusive
Target sequence (Q27686 whole entry, looked up): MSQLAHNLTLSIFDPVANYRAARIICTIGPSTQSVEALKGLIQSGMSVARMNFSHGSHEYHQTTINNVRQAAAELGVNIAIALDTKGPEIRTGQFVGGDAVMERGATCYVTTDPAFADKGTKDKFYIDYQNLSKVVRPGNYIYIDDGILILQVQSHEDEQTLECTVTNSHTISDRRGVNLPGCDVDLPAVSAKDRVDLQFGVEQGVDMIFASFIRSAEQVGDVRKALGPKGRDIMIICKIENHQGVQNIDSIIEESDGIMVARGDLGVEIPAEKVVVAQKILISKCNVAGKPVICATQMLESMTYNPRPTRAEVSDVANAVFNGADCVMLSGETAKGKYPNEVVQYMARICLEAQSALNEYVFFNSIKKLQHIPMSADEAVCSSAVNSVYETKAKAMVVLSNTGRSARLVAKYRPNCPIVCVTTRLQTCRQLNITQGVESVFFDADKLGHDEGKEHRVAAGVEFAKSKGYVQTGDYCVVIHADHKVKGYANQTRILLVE
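qHTS format; LmPK 0.1 nM; substrates PEP 0.5 mM and ADP 0.1 mM. One-hour room-temperature incubation, then coupled luciferase luminescence; 0.5 nM enzyme wells mark activation.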
Shiga inhibitor: inhibitors of Shiga toxin in Vero cells; 9.2% of 290,000 active; Vero cells, Shiga toxin protein synthesis inhibition reporter; inhibition, % at 38.7 µM; in the data active = inhibition mostly above about 28%, no sharp cut-off; inactive = mostly below about 43%
SARS PLP yeast: blocks SARS-CoV papain-like protease in a yeast assay. S. cerevisiae expressing SARS-CoV PLpro, growth rescue. Potency, µM (highest dose often 32.9 µM), most hits filed as activators. 0.19% of 330,000 active. AID 485353; note: nearly all actives have a fitted effect of over 55% in size
TbPYK inhibitor: T. brucei pyruvate kinase inhibition. Q57TT1. AID 624173. TbPYK enzyme, Kinase-Glo Plus ATP luminescence, 45 min. Potency, µM (top dose mostly 76.8 µM), most hits filed as inhibitors. 0.12% of 410,000 active; active = well fitted curve in the direction sought with a large enough effect; inconclusive = small, poorly fitted or top-dose-only effect, or another doubt; inactive = no such curve, though single readings can be large; an effect the other way counts as inactive or inconclusive; note: nearly all actives have a fitted effect of over 50% in size
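Quantitative HTS: titrated library compounds versus trypanosomal pyruvate kinase in TEA buffer (pH 7.2) containing KCl, MgCl2, BSA and Tween-20. Reactions were initiated with ADP, 130 uM final. Kinase-Glo Plus luminescence was read after 45 min at RT.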
NS1 function inh: blocks influenza NS1 protein function | Potency, µM (top dose mostly 46.1 µM) | 0.4% of 270,000 active | AID 2326; note: actives are rising curves; nearly all actives have a fitted effect of over 50% in size
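Compounds were scored for reversing the slow growth caused by influenza A NS1 in S. cerevisiae, measured by optical density at 600 nm. Assay medium contained 2% galactose at pH 6.0; NS1-free yeast of the same strain were the positive control.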
Cycloheximide cs: affects cycloheximide protein synthesis inhibition readout, counter-screen | cell reporter, cycloheximide protein synthesis inhibition counterscreen | max response, % | 12% of 300,000 active | AID 2314; in the data active = max response mostly above about 13%, no sharp cut-off; inactive = mostly below about 14%; note: read at 38.3 µM for the half of the compounds with a filed dose
A number is an active result; [ ] = dose if it differs, or a comment. Unless noted, calls come from the whole dose curve.

What do the screens show for `O=C(Cc1ccccc1F)Nc1ccc(SC(F)F)cc1`?
LmPK inh: inactive; Shiga inhibitor: 56.7; SARS PLP yeast: inactive; TbPYK inhibitor: inactive; NS1 function inh: inactive; Cycloheximide cs: 90.7

How did C/C(=N/NC(=O)c1ccc(C(C)(C)C)cc1)c1cccnc1 do in these assays?
TbPYK inhibitor: inactive

What do the screens show for `Cc1ccc(CCC(=O)Nc2nccs2)o1`?
LmPK inh: inactive; Shiga inhibitor: inactive; SARS PLP yeast: inactive; TbPYK inhibitor: inactive; NS1 function inh: inactive; Cycloheximide cs: inactive

Results for COc1cc(NC(=O)Nc2c[nH]c(=O)[nH]c2=O)cc(OC)c1OC ?
TbPYK inhibitor: inactive

How did O=C(O)c1nnsc1COCc1ccccc1 do in these assays?
NS1 function inh: inactive

Results for CCN(CC)c1ccc(C(=O)Nc2cccc(F)c2)cc1 ?
LmPK inh: inactive; Shiga inhibitor: inactive; SARS PLP yeast: inactive; TbPYK inhibitor: inactive; NS1 function inh: inactive; Cycloheximide cs: 27.8

Results for COC(=O)Nc1nnc(/C=C/c2ccc(OC)cc2)s1 ?
LmPK inh: inconclusive; Shiga inhibitor: 96.1; SARS PLP yeast: inactive; TbPYK inhibitor: inactive; NS1 function inh: inactive; Cycloheximide cs: 57.7

Results for CC1CCC/C(=C\Nc2ccc3c(c2)OCO3)C1=O (configuration not stated) ?
LmPK inh: inactive; Shiga inhibitor: 51.2; SARS PLP yeast: inactive; TbPYK inhibitor: inactive; NS1 function inh: inactive; Cycloheximide cs: 32.7

How did Cc1ccc(CNC(=O)Nc2ccc(Cl)cc2)cc1 do in these assays?
LmPK inh: inactive; Shiga inhibitor: inactive; SARS PLP yeast: inactive; TbPYK inhibitor: inactive; NS1 function inh: inactive; Cycloheximide cs: 17.1

Results for COc1ccc(Cl)cc1C(=O)Nc1ccccc1N1CCCCC1 ?
LmPK inh: inconclusive; Shiga inhibitor: inactive; SARS PLP yeast: inactive; TbPYK inhibitor: inactive; NS1 function inh: inactive; Cycloheximide cs: inactive

What do the screens show for `COc1cc(/C=C2/SC(=S)N(CC3CCCO3)C2=O)ccc1O` (configuration not stated)?
LmPK inh: inactive; Shiga inhibitor: 41; SARS PLP yeast: inactive; TbPYK inhibitor: inactive; NS1 function inh: inactive; Cycloheximide cs: 21

Results for COc1cnn(-c2ccc(C)cc2)c(=O)c1SCc1ccccc1 ?
LmPK inh: inactive; Shiga inhibitor: 84; SARS PLP yeast: inactive; TbPYK inhibitor: inactive; NS1 function inh: inactive; Cycloheximide cs: 38

How did COc1cccc(C(=O)Nc2cccc(NC(=O)c3cccs3)c2)c1 do in these assays?
LmPK inh: inactive; Shiga inhibitor: inactive; SARS PLP yeast: inactive; TbPYK inhibitor: inactive; NS1 function inh: inactive; Cycloheximide cs: 11

What do the screens show for `Cc1ccc(OCC(=O)NC(=S)Nc2cccc(C)n2)cc1`?
LmPK inh: inactive; Shiga inhibitor: inactive; SARS PLP yeast: inactive; TbPYK inhibitor: inactive; NS1 function inh: inactive; Cycloheximide cs: inactive

How did COc1ccc(NC(=O)CSc2nnc(-c3cccc(O)c3)o2)cc1 do in these assays?
LmPK inh: inactive; Shiga inhibitor: inactive; SARS PLP yeast: inactive; TbPYK inhibitor: inactive; NS1 function inh: inactive; Cycloheximide cs: inactive

How did CCc1nn2c(=O)cc(COC(=O)c3ccco3)nc2s1 do in these assays?
TbPYK inhibitor: inactive

Results for COc1ccc(OC)c(-c2cc(C(=O)NCc3ccco3)no2)c1 ?
LmPK inh: inactive; Shiga inhibitor: inactive; SARS PLP yeast: inactive; TbPYK inhibitor: inactive; NS1 function inh: inactive; Cycloheximide cs: inactive

Results for S=C(NCc1ccco1)Nc1cccc(Cl)c1 ?
LmPK inh: inactive; Shiga inhibitor: 32.0; SARS PLP yeast: inactive; TbPYK inhibitor: inactive; NS1 function inh: inactive; Cycloheximide cs: inactive

Results for CCCC(=O)c1c[nH]c(C(=O)NCCc2ccccn2)c1 ?
LmPK inh: inactive; Shiga inhibitor: inactive; SARS PLP yeast: inactive; TbPYK inhibitor: inactive; NS1 function inh: inactive; Cycloheximide cs: 15.8

What do the screens show for `Cc1cc2oc(=O)cc(-c3cc4ccccc4o3)c2cc1OC(=O)N(C)C`?
LmPK inh: inactive; Shiga inhibitor: inactive; SARS PLP yeast: inactive; TbPYK inhibitor: inactive; NS1 function inh: inactive; Cycloheximide cs: inactive

What do the screens show for `COc1cccc(CC(=O)Nc2nc3ccccc3[nH]2)c1`?
LmPK inh: inactive; Shiga inhibitor: inactive; SARS PLP yeast: inactive; TbPYK inhibitor: inactive; NS1 function inh: inactive; Cycloheximide cs: 24

Results for Cc1ccc(O)c(C(=O)CC(=O)c2ccccc2Cl)c1 ?
LmPK inh: inactive; Shiga inhibitor: 81; SARS PLP yeast: inactive; TbPYK inhibitor: inactive; NS1 function inh: inactive; Cycloheximide cs: 38

Results for Cc1c(C(=O)NCCSCc2c(Cl)cccc2Cl)cccc1[N+](=O)[O-] ?
LmPK inh: inactive; Shiga inhibitor: inactive; SARS PLP yeast: inactive; TbPYK inhibitor: inactive; NS1 function inh: inactive; Cycloheximide cs: inactive

What do the screens show for `O=C1S/C(=C\c2ccc(N3CCOCC3)o2)C(=O)N1c1ccccc1`?
LmPK inh: inactive; Shiga inhibitor: 153.3; SARS PLP yeast: inactive; TbPYK inhibitor: 28.2µM; Cycloheximide cs: 30.6

What do the screens show for `O=C(/C=C/c1ccco1)Nc1nnc(-c2ccco2)s1`?
LmPK inh: inactive; Shiga inhibitor: inactive; SARS PLP yeast: inactive; TbPYK inhibitor: inactive; NS1 function inh: inactive; Cycloheximide cs: 14.4

Results for COC(=O)c1ccc(NC(=S)Nc2ccccn2)cc1 ?
LmPK inh: inactive; Shiga inhibitor: 73.2; SARS PLP yeast: inconclusive; TbPYK inhibitor: inactive; NS1 function inh: inactive; Cycloheximide cs: 41.5

Results for CCC(=O)Nc1nc(-c2ccc3c(c2)CC(C)N3S(C)(=O)=O)cs1 (configuration not stated) ?
LmPK inh: inactive; Shiga inhibitor: inactive; SARS PLP yeast: inactive; TbPYK inhibitor: inactive; NS1 function inh: inactive; Cycloheximide cs: 26

How did CC[C@H](C)[C@H](NC(=O)[C@H](CC(=O)O)NC(=O)[C@H](CC(C)C)NC(=O)[C@H](Cc1cnc[nH]1)NC(=O)[C@H](C)NC(=O)[C@H](Cc1ccccc1)NC(=O)[C@H](Cc1ccc(O)cc1)NC(=O)[C@@H](NC(=O)[C@H](C)NC(=O)[C@H](CCC(=O)O)NC(=O)[C@H](CCC(=O)O)NC(=O)[C@H](CC(=O)O)NC(=O)CCC(=O)O)C(C)C)C(=O)N[C@H](C(=O)N[C@@H](Cc1c[nH]c2ccccc12)C(=O)O)[C@@H](C)CC do in these assays?
Shiga inhibitor: inactive; Cycloheximide cs: inactive

Results for COc1ccc(O)c(C(=O)c2cnn(-c3ccc(Cl)cc3)c2)c1 ?
LmPK inh: inactive; Shiga inhibitor: 40; SARS PLP yeast: inactive; TbPYK inhibitor: inactive; NS1 function inh: inactive; Cycloheximide cs: inactive

How did CCCCCn1c(=O)[nH]c2cc(C(=O)Nc3ccc(F)c(F)c3)ccc2c1=O do in these assays?
TbPYK inhibitor: inactive

What do the screens show for `COCCn1c(C)cc(/C=C2/NC(=O)N(c3cccc(Cl)c3)C2=O)c1C`?
LmPK inh: inactive; Shiga inhibitor: 63.6; SARS PLP yeast: inactive; TbPYK inhibitor: inactive; Cycloheximide cs: 38.3

Results for COc1ncc2nc(C)c(=O)n(CCC#N)c2n1 ?
TbPYK inhibitor: inactive

What do the screens show for `Fc1ccc(-c2ccc(Nc3cccc(F)c3)nn2)cc1`?
LmPK inh: inactive; Shiga inhibitor: 51; SARS PLP yeast: inactive; TbPYK inhibitor: inactive; NS1 function inh: inactive; Cycloheximide cs: 46

How did O=C(C1CCN(S(=O)(=O)c2ccccc2)CC1)N1CCC1 do in these assays?
SARS PLP yeast: inactive; TbPYK inhibitor: inactive
